These results are taken from paper PMC4552634, “A New Set of Chemical Starting Points with Plasmodium falciparum Transmission-Blocking Potential for Antimalarial Drug Discovery” (PLoS ONE, 2015).

Like-named read-outs stand apart in the source and are kept apart here. The campaign covered roughly 13,000 compounds. About 3,200 (25%) showed an effect of 50% or more. Some of the results follow.

The test system of the test is P. falciparum stage V gametocytes. Set-up: BacTiter-Glo ATP luminescence viability of purified stage V gametocytes in 384-well plates, per cent inhibition versus DMSO. Particulars: 48 h, 5 µM, inhibitor.

On to `O=C(Nc1ccc(Cl)cc1)c1ccc(CN2CCCN(CC3CCCCC3)CC2)cc1` [TCMDC-136400], for which the “% Inhibition” value was found to be -37.54%.

Regarding `O=C(Nc1ccc(-c2ccc(-c3nc4ccc(C(F)(F)F)cc4[nH]3)cc2)cc1)Nc1ccc(F)c(F)c1F` [TCMDC-133223], the “% Inhibition” value came to -19.68%. The same measure, in the same setting: the value for `O=[N+]([O-])c1ccc(C(O)P(=O)(c2ccccc2)c2ccccc2)cc1` (stereo not drawn) [TCMDC-125871] was -5.463%; that for `CCCCN1CCCC[C@H]1[C@@H](O)c1ccnc2ccc(OCC)cc12` [TCMDC-132037] was -41.99%; that for `CCOc1ccc(NC(=O)c2ccc(NCCCN3CC(C)CC(C)C3)c([N+](=O)[O-])c2)cc1` (stereo not drawn) [TCMDC-125692] was 30.09%. Still for that read-out and setting: in the case of `Cn1c(NCc2cc(F)cc3c2OCOC3)nc2cc(Nc3ccnc(Nc4cccc(CS(C)(=O)=O)c4)n3)ccc21` [TCMDC-134151] it was -2.358%; in that of `NC(N)=NN=CC(=O)Nc1ccc(Cl)c(Cl)c1` [TCMDC-137466], -3.448%.

Consider `Nc1ncc(-c2cc3ccccc3o2)c(N)n1` [TCMDC-137177], for which the “% Inhibition” value is on record as 18.48%.

Regarding `O=C(/C=C/c1ccc(-c2nc3cc(F)c(F)cc3[nH]2)cc1)NCc1ccc(Cl)c(Cl)c1` [TCMDC-140462], the “% Inhibition” value is given as 80.74%.

`CN1CCN(c2ccnc3ccc(NC(=O)Nc4ccc(Br)cc4)cc23)CC1` [TCMDC-139324]: the “% Inhibition” value is recorded as -20.3%. Same read-out and setting: the value for `CS(=O)(=O)NCCCNCc1cccc(-c2csc(-c3nc4ccccc4[nH]3)c2)c1` [TCMDC-133089] was -10.78%; that for `Oc1ccc(Cl)cc1CN1CCC(CCOC(c2ccccc2)c2ccc(Cl)cc2)CC1` (stereo not drawn) [TCMDC-136035] was 13.31%; that for `COC(=O)c1cc(OC2CCOC2=O)cc2c1OC(C)(C)O2` (stereo not drawn) [TCMDC-131234] was 42.88%.

Regarding `O=C(NCCCCCN1CCC(c2c[nH]c3ccccc23)CC1)Nc1cccc(Br)c1` [TCMDC-139116], the “% Inhibition” value is recorded as -20.19%. The same measure, in the same setting: in the case of `COc1cc2c(cc1OC)CC(NCc1ccc(-c3ccc4nc[nH]c4c3)cc1)C2` [TCMDC-133474] it was 37.11%. Same read-out and setting: the value for `CCCc1cc(N2CCC(N(CC)CC)C2)nc(Nc2ccc(OC)cc2)n1` (stereo not drawn) [TCMDC-132388] was -68.85%; that for `O=C(Nc1cccc(-c2ccc(-c3nc4ccc(C(F)(F)F)cc4[nH]3)cc2)c1)Nc1ccc(Cl)c(Cl)c1` [TCMDC-133274] was -18.31%.

With `COc1ccc(CNC2Cc3ccccc3C2)cc1-c1ccc(S(=O)(=O)NCCN2CCCC2)cc1` [TCMDC-132248], the “% Inhibition” value is given as 107.9%. The same measure, in the same setting: in the case of `CCN1CCN(Cc2ccc3nc(-c4cc(C)n(Cc5cc(Cl)ccc5OCc5ccccc5)n4)[nH]c3c2)CC1` [TCMDC-136884] it was 23.91%; in that of `NCCNc1ccc([N+](=O)[O-])cc1C(=O)Nc1cccc(Cl)c1` [TCMDC-123690], 33.32%; in that of `O=C(NCc1ccccc1)c1ccc(C(=O)NCC2CNCCO2)cc1` (stereo not drawn) [TCMDC-136507], 8.876%. Consider `Cc1cc(CN2CC[C@H](NC(=O)c3ccc(Cl)c(Cl)c3)C2)ccc1OCCN1CCNCC1` [TCMDC-140280], for which the “% Inhibition” value was found to be 58.57%. Turning to `CCOc1cc(N)c2nc3ccc([N+](=O)[O-])cc3cc2c1` [TCMDC-138134], the “% Inhibition” value was 64.78%.

Take `CN(C)CCCNCc1cn(S(=O)(=O)c2ccccc2Cl)c2ccccc12` [TCMDC-136302]: the “% Inhibition” value worked out at 105.4%.

Turning to `CN1CCC(c2csc3ccc(NC(=O)Nc4ccc(-c5ccncc5)c5ccccc45)cc23)CC1` [TCMDC-139229], the “% Inhibition” value is recorded as 21.21%.

Take `CN(CCN(C)C(=O)NCc1ccccc1)C(=O)NCc1ccccc1` [TCMDC-138997]: the “% Inhibition” value came to -5.894%. Same read-out and setting: the value for `O=[N+]([O-])c1cccc(CNCC2CCC(CNCc3cccc([N+](=O)[O-])c3)CC2)c1` (stereo not drawn) [TCMDC-141176] was 8.201%; that for `O=C(NCc1ccc(Cl)c(Cl)c1)c1cc(CNC2CCNCC2)ccc1O` [TCMDC-140774] was 49.2%; that for `O=C(c1ccc(Cl)cc1)N1CCCC(C(=O)N(Cc2nnc(-c3ccccc3Cl)o2)C2CC2)C1` (stereo not drawn) [TCMDC-125331] was -2.423%. Take `Cc1cc(C(=O)NC2CCN(Cc3ccccc3)CC2)ccc1-c1nc2cc(Cl)c(Cl)cc2[nH]1` [TCMDC-140081]: the “% Inhibition” value stood at 10.28%. Same read-out and setting: in the case of `Cc1cccc2nc(-c3cccc(-c4cccc(CNCCCN5CCCC5=O)c4)c3)[nH]c12.O=C(O)C(F)(F)F` [TCMDC-132751] it was 3.721%; in that of `COc1ccc2nc(N=C3NC4(c5ccccc5)NC(=Nc5nc6ccc(OC)cc6[nH]5)NC4(c4ccccc4)N3)[nH]c2c1` (stereo not drawn) [TCMDC-139632], -5.623%.

With `Oc1cccc(-c2nc3cc(C4=NC5CCCCC5N4)ccc3[nH]2)c1` (stereo not drawn) [TCMDC-138108], the “% Inhibition” value (% Inhibition) is -4.911%. As for `CC(C)(C)OC(=O)c1c(NC(=O)/C=C/c2ccc(O)c(O)c2)sc2c1CCCC2` [TCMDC-131558], the “% Inhibition” value came to -45.09%. `CCNc1cc(CCCC(=O)OCC)nc(Nc2ccc(C)cc2)n1` [TCMDC-134018]: the “% Inhibition” value is reported as -48.18%. The same measure, in the same setting: in the case of `CC(=O)Nc1cc(C(=O)Nc2cccc(-c3csc(-c4nc5ccccc5[nH]4)c3)c2)ccc1C` [TCMDC-132397] it was -24.51%.

As for `CCCc1cc(N2CCC(c3ccccc3)(N3CCCCC3)CC2)nc(Nc2ccc(OC)cc2)n1` [TCMDC-132389], the “% Inhibition” value was -43.67%. Still for that read-out and setting: the value for `Clc1cccc(C23N=C(Nc4nc5ccccc5[nH]4)NC2(c2ccccc2)NC(Nc2nc4ccccc4[nH]2)=N3)c1` (stereo not drawn) [TCMDC-139089] was 3.895%; that for `COc1ccc(C(=O)COc2cccc(/C=C/C(=O)O)c2)cc1OC` [TCMDC-137318] was -6.983%; that for `O=C(NCC1CC1)C1CCN(C(c2ccccc2)c2nc3ccccc3s2)CC1` (stereo not drawn) [TCMDC-135523] was -36.83%. The same measure, in the same setting: in the case of `FC(F)(F)c1ccc(NC(=S)N2CCC(CCN3CCC(c4c[nH]c5ccccc45)CC3)CC2)cc1` [TCMDC-140188] it was 107.1%. Still for that read-out and setting: the value for `Cc1cc(N2CCCC2)nc(/N=C(\N)Nc2cccc(C(F)(F)F)c2)n1` [TCMDC-138509] was 20.83%; that for `CN1CCC(NCc2ccc(-c3cccc(-c4nc5ccccc5[nH]4)c3)cc2)CC1` [TCMDC-132551] was 85.21%; that for `N#Cc1ccc(N(CCOc2ccc(Cl)c(Cl)c2)Cc2ccccc2C(F)(F)F)cc1C(F)(F)F` [TCMDC-132795] was -20.83%. With `CCCN(c1ccc(C(F)(F)F)cc1[N+](=O)[O-])S(=O)(=O)C(c1ccccc1)c1ccc(C(F)(F)F)cc1[N+](=O)[O-]` (stereo not drawn) [TCMDC-132114], the “% Inhibition” value worked out at 11.09%. On the same count and under the same terms, the value for `CC1(C)C(=O)Nc2ccc3c(c21)CC1SC(=O)NN=C31` (stereo not drawn) [TCMDC-131539] was 68.11%; that for `CCCCCOc1ccc(C=NNc2nc(-c3ccccc3)cc(=O)[nH]2)cc1` [TCMDC-124237] was 29.87%; that for `Fc1ccc2nc(-c3ccc(-c4cccc(CN5CCN(c6ccncc6)CC5)c4)cc3)[nH]c2c1` [TCMDC-133822] was -6.554%. Take `Cc1[nH]c(C)c(-c2ccc(-c3ccc(C(F)(F)F)cc3C(F)(F)F)nc2)c(=O)c1Br` [TCMDC-136013]: the “% Inhibition” value amounted to 70.39%. On the same count and under the same terms, in the case of `Cn1ncc2c3c(CCN4CCC(NCc5ccc6c(c5)NC(=O)CO6)CC4)c(Cl)cnc3ccc21` [TCMDC-136023] it was 91.21%; in that of `O=C1OC(c2ccccc2)(c2ccccc2)CN1CC1CCN(Cc2ccc(O)c(Cl)c2)CC1` [TCMDC-136312], 3.668%. As to `CCOc1c(CNCCCNc2cc(=O)c3ccccc3[nH]2)cc(I)cc1OC` [TCMDC-139847], the “% Inhibition” value is -35.79%. Same read-out and setting: the value for `Cc1cnc(Nc2cccnc2)nc1Nc1ccccc1C(=O)NC(C)C` [TCMDC-134207] was 8.943%; that for `COC(=O)C(C)NCC(=O)c1ccccc1` (stereo not drawn) [TCMDC-131767] was 45.43%; that for `COc1ccc2nc(C)cc(NN=Cc3ccccc3)c2c1` [TCMDC-123830] was 2.081%. Same read-out and setting: the value for `O=C(/C=C/c1cccc(Br)c1)NCCCCCN1CCC(c2c[nH]c3ccccc23)CC1` [TCMDC-139233] was 3.439%; that for `CC[C@H](C)CNC(=O)c1cncc(-c2ccc(CNCCCc3ccccc3)cc2)c1` [TCMDC-134246] was -1.463%. On the same count and under the same terms, the value for `CC(C)(C)c1cc(C(=O)N2CCN(c3ncccc3C(F)(F)F)CC2)n(Cc2ccccc2)n1` [TCMDC-134142] was 2.354%; that for `Clc1ccc(CCNCCCCCCNCCc2ccc3c(c2)OCO3)cc1` [TCMDC-132042] was 88.67%. Take `O=S(=O)(NC1CCN(c2ccnc3ccccc23)C1)c1ccc(OC(F)(F)F)cc1` (stereo not drawn) [TCMDC-133581]: the “% Inhibition” value is on record as 2.209%. On the same count and under the same terms, the value for `COc1ccc2cc(C(C)NC3CCN(c4cccc(NC(=O)c5ccncc5)c4)CC3)ccc2c1` (stereo not drawn) [TCMDC-124668] was -18.92%. The same measure, in the same setting: in the case of `CC(C)NCc1ccc(-c2ccc(CN3CCCC(c4ccccc4)C3)cc2)c(C(=O)NCC2CCCCC2)c1` (stereo not drawn) [TCMDC-134699] it was 33.35%. On the same count and under the same terms, the value for `Cc1nc(N)nc(N)c1OCCCOc1ccccc1Br` [TCMDC-131364] was -0.5645%; that for `COCCN1CCC(CN(C)CC(C)(C)c2nc(-c3ccc(Cl)c(O)c3)c(-c3ccncc3)[nH]2)CC1` [TCMDC-140899] was -71.13%.

For the compound `CCNc1cc(C(=O)N[C@@H](Cc2ccccc2)[C@H](O)CNC(C)Cc2cccc(Cl)c2)cc(N2CCCCS2(=O)=O)c1` (stereo partly drawn) [TCMDC-135412], the “% Inhibition” value is reported as 76.43%. Consider `CCc1cn2c3c(cc(C(=O)N[C@@H](Cc4ccccc4)[C@H](O)CNC4CCCCC4)cc13)N(C)S(=O)(=O)C2` [TCMDC-135389], for which the “% Inhibition” value was 12.74%. The same measure, in the same setting: in the case of `CC(C)(C)c1ccc(CN2CCC(CNC(=O)c3cc(-c4ccccc4Cl)cs3)C2)cc1` (stereo not drawn) [TCMDC-134445] it was 95.91%; in that of `CO/C(=C\C=C\c1cc2cc(Cl)c(Cl)cc2[nH]1)C(=O)NCC(C)(C)CN(C)C` [TCMDC-139037], -32.83%; in that of `COc1ccc2c(c1)CC(NCc1ccc(-c3ccc4nc[nH]c4c3)cc1)C2` (stereo not drawn) [TCMDC-133483], 36.76%.

As usually defined, the % Inhibition is the change of the read-out against control, counted positive when it falls.
